Source: PubChem (National Center for Advancing Translational Sciences (NCATS))
Sampled rows, rich in hits. Any-hit rate of the full collection: about 2.3%.
miR-21 act: qHTS Assay for Modulators of miRNAs and/orActivators of miR-21; HeLa miR-21 FLuc reporter, luciferase, 48 h; Potency, µM (titrated, usually from 38.3 µM), inactives show at the highest dose activity change, positive = activation, most hits filed as activators; 340,000 tested, under 10 active; AID 2288, 2010;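 also: % of control where 0% means no effect; miR-21 action dims this reporter so a rising signal means less miR-21 action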
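Using DMEM plus 10% FBS, HeLa miR-21-FLuc cells are incubated with test compounds (final up to about 40uM) for 48 hours; firefly luciferase signal is then imaged following reagent-mediated lysis.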
Nrf2 block: Nrf2 qHTS screen for inhibitors; actives 2.1% (n = 360,000); A549 ARE-Fluc reporter, luciferase luminescence, 18-24 h; Potency, µM (titrated, usually from 46 µM), inactives show at the highest dose activity change, negative = inhibition, actives largely listed as inhibitors; also: potency is read from the fitted curve at half-maximal effect; % is scaled to controls: 0 for no effect and ±100 for the full control effect; nearly all actives have a fitted effect of over 60% in size
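A549 ARE_Fluc cells, 5000/well, 5% FBS OPTI-MEM; compounds in dose-response, 18-24 h at 37 °C/5% CO2; CellTiter-Fluor viability read (Ex 405/Em 525), then BugLite luciferase luminescence = Nrf2 activity.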
Nrf2 activator: qHTS of Nrf2 Activators. AREc32 ARE-luciferase reporter (MCF7-derived line), luminescence, 24 h. actives 0.31% (n = 410,000). Potency, µM (series often up to 46.1 µM), for the others: at the top dose activation, usual class: activators. AID 624171, 2012; also: potency is read from the fitted curve at half-maximal effect; % of control where 0% means no effect; nearly all actives have a fitted effect of over 65% in size
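ARE activation measured as luciferase luminescence (Steady-Glo, 30 min RT) in AREc32_Fluc cells after 24 hr compound exposure at 37 deg C, 5% CO2; cells seeded overnight at 1000/well in OPTI-MEM, 5% FBS.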
A549 viability: Nrf2 qHTS screen for inhibitors: counterscreen for cytotoxicity; Potency, µM (top dose mostly 46 µM), without a hit: at the top dose activity change, negative = cytotoxicity, most hits filed as inhibitors; A549 ARE-Fluc cells, CellTiter-Fluor viability, 18-24 h; AID 504648, 2011; actives 0.16% (n = 390,000); also: potency is read from the fitted curve at half-maximal effect; % is scaled to controls: 0 for no effect and ±100 for the full control effect
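A549 ARE_Fluc cells in 5% FBS OPTI-MEM were exposed to compounds in concentration-response for 18-24 h at 37 deg C. Viability was read by CellTiter-Fluor fluorescence (Ex 405/Em 525) after 30 min, before the luciferase read.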
Mito fusion act: qHTS Assay for Small Molecule Inhibitors of Mitochondrial Division or Activators of Mitochondrial Fusion; S. cerevisiae fusion-defective mutant growth rescue, CellTiterGlo 48 h; Potency, µM (top dose mostly 46.1 µM), without a hit: top-dose growth rescue (activation), actives largely listed as activators; actives 0.23% (n = 320,000); AID 485298, 2010; also: potency is read from the fitted curve at half-maximal effect; % of control where 0% means no effect; nearly all actives have a fitted effect of over 45% in size
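Yeast fusion mutant, YPEG (non-fermentable carbon), compound, 48 h at 37C non-permissive; CellTiterGlo added, 10 min RT, luminescence read. Rescued growth = division inhibition.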
* hit, by the source's call; ? = inconclusive; / = not tested or not shown; ! = repeats disagree; [ ] = another dose, or the depositor's remark. Calls follow the shape of the dose curve; as a rule, active = well fitted curve in the direction sought with a large enough effect; inconclusive = small, poorly fitted or top-dose-only effect, or another doubt; inactive = no such curve, though single readings can be large; an effect the other way counts as inactive or inconclusive.

SMILES | miR-21 act | Nrf2 block | Nrf2 activator | A549 viability | Mito fusion act
CCn1cnc2c(Nc3ccc(CCC(=O)N=C(N)N)cc3)nc(C#N)nc21 | / | 9% | / | -5% | /
O=C1C(=O)C(c2ccc(O)cc2O)Oc2cc(O)cc(O)c21 (stereo not drawn) | / | 7% | / | -11% | /
O=C(COC(=O)c1ccccc1)Nc1ncc([N+](=O)[O-])s1 | / | -2% | 3% | ? | /
Cc1nc(NC(=O)c2ccccc2)sc1-c1csc(NCc2ccccc2)n1 | 0% | 21µM* | 3% | -16% | 21%
Cc1ccc(S(=O)(=O)CC(CN2CCOCC2)N2CCOCC2)cc1 (stereo not drawn) | 0% | 21% | -1% | -2% | -7%
O=C(/C=C/Nc1ccc(F)cc1)c1cccs1 | / | ? | 6.3µM* | -9% | /
COc1ccc(CCN2C(=O)NC(NC(=O)c3ccccc3OC)(C(F)(F)F)C2=O)cc1OC (stereo not drawn) | -13% | -20% | 1% | -1% | /
COc1ccc(OC)c(-c2cc(C(=O)Nc3c(C)nn(Cc4ccc(Cl)cc4)c3C)no2)c1 | 0% | / | 1% | 0% | -4%
N#Cc1c(N)nc(SCc2ccccc2)c(C#N)c1-c1ccco1 | -37% | 12µM* | 3% | ? | 8%
O=C(NNc1ccccc1C(F)(F)F)c1sccc1Cl | / | 3% | / | 1% | /
CN1C=C/C(=C\c2cc[n+](C)c3ccccc23)c2ccccc21 | ? | 5.8µM* | -1% | ? | 3%
COc1ccc2c(c1)c(C(C)=O)c(C)n2CCc1ccc(OC)c(OC)c1 | -1% | -20% | 0% | -4% | -6%
Cc1cc(/C=N/n2cnnc2)c(C)n1-c1ccc(OCc2ccccc2F)cc1 | -1% | ? | 7% | ? | 9%
COC(=O)c1cc(NC(=O)CN(c2cccc(OC)c2)S(=O)(=O)c2ccccc2)ccc1Cl | 27% | 23µM* | 2% | -10% | 7%
COc1ccc(OC)c(-c2cc(C(=O)Nc3c(C)nn(Cc4ccccc4)c3C)no2)c1 | -7% | 15µM* | 3% | -15% | -5%
CC(=O)NNC(=S)NC(=O)C(c1ccccc1)c1ccccc1 | 20% | 16µM* | 0% | ? | -17%
CCC(C(=O)NCc1cccc(Br)c1)n1nc(C)c2c(C)n(-c3ccccc3)nc2c1=O (stereo not drawn) | 20% | ? | 1% | -2% | /
CN(CCc1ccccc1)C(=O)c1cccc(NC(=O)Cc2cccc(NC(=O)C3CCCN(C(=O)c4ccccc4)C3)c2)c1 (stereo not drawn) | / | 26µM* | 3% | -11% | /
CC12CCC(O)CC1=CCC1C2CCC2(C)C(c3ccn[nH]3)CCC12 (stereo not drawn) | / | 21µM* | 3% | -8% | /
CN(CCc1ccccc1)C(=O)c1ccc(NC(=O)Cc2ccc(NC(=O)C3CCCN(C(=O)C4CCC4)C3)cc2)cc1 (stereo not drawn) | / | ? | 6% | -12% | /
CCN(CC)C(=O)COc1ccc(-c2nnc(N3CCCCC3)c3ccccc23)cc1 | -3% | -11% | 2% | -11% | -2%
CCOC(=O)C1(C)C=C(Nc2ccc(C)cc2)C(=O)N1c1ccccc1 (stereo not drawn) | -5% | 12% | 0% | 3% | /
Cc1ccc(-c2cc(-c3ccccc3)c3c(N)c(S(C)(=O)=O)sc3n2)cc1 | -6% | 13µM* | 2% | 11% | ?
N#Cc1nc(Nc2ccc(-c3ccccc3)cc2)nc(NC2CCCC2)n1 | / | ? | / | -8% | /
Cc1ccc(-n2ncc3c(Nc4ccc(Oc5ccccc5)cc4)ncnc32)c(C)c1 | 25% | / | 0% | -24% | /
SMILES | miR-21 act | Nrf2 block | Nrf2 activator | A549 viability | Mito fusion act
CCn1c2c(c(=O)n3ncc(C(=O)Nc4ccc(C(=O)OC)cc4)c13)CN(Cc1ccc(OC)cc1)CC2 | -6% | / | 0% | 0% | /
CCOC(=O)c1cc(-c2ccc(F)cc2)n(CCC(=O)NC2CCCCC2)c1C | 6% | / | 8% | -8% | /
Cc1nnc(SCC(=O)N2c3ccccc3C(C)(c3ccccc3)CC2(C)C)s1 (stereo not drawn) | 4% | 23µM* | 4% | ? | 16µM*
Cc1ccc(-c2ccc(/C=N\NC(=O)c3cc4c(ccc5ccccc54)o3)o2)cc1[N+](=O)[O-] | -1% | 23µM* | 0% | ? | -1%
O=C(CSc1nnc(-c2cc3ccccc3cc2O)n1Cc1ccco1)c1ccc(F)cc1 | 25% | 23µM* | 9% | / | ?
CCC(=O)Nc1ccc(N2CCN(C(=O)c3cccs3)CC2)cc1 | -2% | 11% | 0% | 26% | -3%
O=C(Nc1ccn(Cc2c(F)c(F)cc(F)c2F)n1)c1ccc(COc2ccc(Cl)cc2Cl)o1 | 18% | / | -1% | -14% | 5%
Cc1ccc(C(=O)Nc2ncccc2C)o1 | / | 15% | 0% | 0% | /
CCCCc1ccc(S(=O)(=O)NC2CCS(=O)(=O)C2)cc1 (stereo not drawn) | 13% | 18µM* | 2% | -2% | -5%
Oc1ccccc1C1C=C(c2ccc3c(c2)OCO3)NC(c2ccc(F)c(Br)c2)N1 (stereo not drawn) | / | -4% | / | 0% | /
Cc1csc2ncnc(NNC(=O)c3ccc(Cl)cc3)c12 | 14% | 21µM* | 0% | -17% | 3%
O=C1C=CC(n2cc(F)c(=O)[nH]c2=O)O1 (stereo not drawn) | / | / | 25µM* | / | /
Cc1sc(NC(=O)c2ccccc2F)c(CN2CCCCC2C)c1C (stereo not drawn) | -65% | ? | 13µM* | -2% | 6%
Cc1ccc(/C=C2\SC(=S)N(CCC(=O)NCCCN3CCOCC3)C2=O)cc1 | 4% | ? | ? | 15µM* | 20%
Cc1cc(/C=C2\Sc3ccccc3N2C)cc(C)[n+]1CC1CCCO1 (stereo not drawn) | 27% | 1.2µM* | 12% | 4.1µM* | 1%
Cc1ccc(NC(=O)OCC(F)(F)C(F)F)cc1NC(=O)OCC(F)(F)C(F)F | 3% | 18µM* | 2% | / | 3%
COc1cccc(-c2csc3ncnc(Sc4nnnn4C)c23)c1 | / | 26µM*! | ? | ? | /
O=C(NC(NC(=S)Nc1c(Cl)cccc1Cl)C(Cl)(Cl)Cl)c1cccc([N+](=O)[O-])c1 (stereo not drawn) | ? | 16µM* | 5% | ? | 4%
CCCn1nc(NC(=O)c2cccs2)c2cc3cc(C)ccc3nc21 | -8% | 16µM* | 2% | -16% | 19%
CC1CCCN(S(=O)(=O)c2ccc(S(=O)(=O)NC(C)c3cccs3)cc2)C1 (stereo not drawn) | 9% | 23µM* | 2% | ? | 1%
